For experiment [1], the system named is PRMT1 (protein arginine N-methyltransferase 1). Kind of experiment: PRMT1 binders on small-molecule microarrays, primary screen, biochemical, small-molecule microarray, 635 nm fluorescence (AID 1088).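 Also: binding of Prmt1 protein to compounds spotted on small-molecule microarray slides.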 The note with it: small-molecule microarray binding, higher = more signal.
The nature of experiment [2]: yeast growth modulation, basal conditions, primary screen, YJM789 clinical isolate, OD600, 24 h (AID 1089).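 Also: growth of clinical yeast isolate S. cerevisiae YJM 789 seeded 1000 cells per well; test concentration not given here.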 The note with it: S. cerevisiae YJM789 growth, higher = more signal, called active from +8 up or from −8 down.
Experiment [3] can be described thus: fission yeast growth modulation, primary screen, strain 972, OD600, 24 h, no modulator (AID 1090).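 Also: basal condition with compound alone and no growth modifier present; test concentration not given here.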 The note with it: S. pombe 972 growth, higher = more signal, called active from +8 up or from −8 down.
Experiment [4] is described as follows: S. cerevisiae growth modulation with rapamycin, primary screen, strain BY4716, OD600, 96 h (AID 1091). Also: test concentration not given here. The note with it: higher = more signal, called active from +8 up or from −8 down.
The target in experiment [5] is Torsin-1A-interacting protein 2 (Homo sapiens) (UniProt Q8NFQ8). The experiment can be described thus: LULL1 binders on small-molecule microarray, primary screen, cell lysate, human LULL1 lysate, 635/667 nm fluorescence (AID 1092).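 Also: probe is lysate of COS7 cells overexpressing human LULL1; score merges per-feature 667 nm fluorescence with signal-to-noise.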 The note with it: hLULL1 lysate binding, 635 nm fluorescence, higher = more signal.
Torsin-1A-interacting protein 2 (Homo sapiens), sequence (Q8NFQ8 whole entry, looked up): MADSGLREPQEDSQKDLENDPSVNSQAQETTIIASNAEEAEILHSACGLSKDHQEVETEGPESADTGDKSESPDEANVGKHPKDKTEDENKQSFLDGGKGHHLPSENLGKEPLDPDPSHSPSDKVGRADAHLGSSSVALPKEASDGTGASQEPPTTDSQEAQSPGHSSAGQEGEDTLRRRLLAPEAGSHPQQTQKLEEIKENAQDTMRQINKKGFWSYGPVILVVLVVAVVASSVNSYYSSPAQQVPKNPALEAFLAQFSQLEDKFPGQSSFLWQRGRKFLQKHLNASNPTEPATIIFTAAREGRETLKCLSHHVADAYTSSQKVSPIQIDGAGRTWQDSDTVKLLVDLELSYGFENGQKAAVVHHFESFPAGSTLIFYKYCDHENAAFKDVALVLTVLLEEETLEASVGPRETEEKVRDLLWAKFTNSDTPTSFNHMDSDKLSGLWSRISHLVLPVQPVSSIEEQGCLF
Experiment [6] in a line: E. coli growth modulation, two-sided OD650, primary screen, E. coli filamentation project, strain DRC41, 24 h (AID 1093).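 Also: MC1000 strain lacking acrAB efflux and sulA so SOS filamentation is blocked; test concentration not given here.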 The note with it: OD650, 24 h, higher = more signal, called active from +8 up or from −8 down.
The nature of experiment [7]: small-molecule microarray binders of probe aLefty2, primary screen, biochemical, biotinylated probe, 635/667 nm fluorescence (AID 1094).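 Also: score merges spot fluorescence near 667 nm with spot signal-to-noise ratio.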 The conditions noted are these: higher = more signal.
For experiment [8], the system named is Noggin (protein binding on small-molecule microarray). Kind of experiment: Noggin binders on small-molecule microarray, primary screen, biochemical, 635/667 nm fluorescence (AID 1095).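 Also: score merges 667 nm feature fluorescence with signal to noise over triplicate slides.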 The note with it: 635 nm fluorescence, higher = more signal.
Experiment [9] deals with Neurogenic locus notch homolog protein 3 (Homo sapiens) (UniProt Q9UM47). Kind of experiment: NOTCH3 binders on small-molecule microarray, primary screen, biochemical, 635/667 nm fluorescence (AID 1096). The note with it: NOTCH3 binding, 635 nm fluorescence, higher = more signal.
Neurogenic locus notch homolog protein 3 (Homo sapiens), sequence (Q9UM47 whole entry, looked up): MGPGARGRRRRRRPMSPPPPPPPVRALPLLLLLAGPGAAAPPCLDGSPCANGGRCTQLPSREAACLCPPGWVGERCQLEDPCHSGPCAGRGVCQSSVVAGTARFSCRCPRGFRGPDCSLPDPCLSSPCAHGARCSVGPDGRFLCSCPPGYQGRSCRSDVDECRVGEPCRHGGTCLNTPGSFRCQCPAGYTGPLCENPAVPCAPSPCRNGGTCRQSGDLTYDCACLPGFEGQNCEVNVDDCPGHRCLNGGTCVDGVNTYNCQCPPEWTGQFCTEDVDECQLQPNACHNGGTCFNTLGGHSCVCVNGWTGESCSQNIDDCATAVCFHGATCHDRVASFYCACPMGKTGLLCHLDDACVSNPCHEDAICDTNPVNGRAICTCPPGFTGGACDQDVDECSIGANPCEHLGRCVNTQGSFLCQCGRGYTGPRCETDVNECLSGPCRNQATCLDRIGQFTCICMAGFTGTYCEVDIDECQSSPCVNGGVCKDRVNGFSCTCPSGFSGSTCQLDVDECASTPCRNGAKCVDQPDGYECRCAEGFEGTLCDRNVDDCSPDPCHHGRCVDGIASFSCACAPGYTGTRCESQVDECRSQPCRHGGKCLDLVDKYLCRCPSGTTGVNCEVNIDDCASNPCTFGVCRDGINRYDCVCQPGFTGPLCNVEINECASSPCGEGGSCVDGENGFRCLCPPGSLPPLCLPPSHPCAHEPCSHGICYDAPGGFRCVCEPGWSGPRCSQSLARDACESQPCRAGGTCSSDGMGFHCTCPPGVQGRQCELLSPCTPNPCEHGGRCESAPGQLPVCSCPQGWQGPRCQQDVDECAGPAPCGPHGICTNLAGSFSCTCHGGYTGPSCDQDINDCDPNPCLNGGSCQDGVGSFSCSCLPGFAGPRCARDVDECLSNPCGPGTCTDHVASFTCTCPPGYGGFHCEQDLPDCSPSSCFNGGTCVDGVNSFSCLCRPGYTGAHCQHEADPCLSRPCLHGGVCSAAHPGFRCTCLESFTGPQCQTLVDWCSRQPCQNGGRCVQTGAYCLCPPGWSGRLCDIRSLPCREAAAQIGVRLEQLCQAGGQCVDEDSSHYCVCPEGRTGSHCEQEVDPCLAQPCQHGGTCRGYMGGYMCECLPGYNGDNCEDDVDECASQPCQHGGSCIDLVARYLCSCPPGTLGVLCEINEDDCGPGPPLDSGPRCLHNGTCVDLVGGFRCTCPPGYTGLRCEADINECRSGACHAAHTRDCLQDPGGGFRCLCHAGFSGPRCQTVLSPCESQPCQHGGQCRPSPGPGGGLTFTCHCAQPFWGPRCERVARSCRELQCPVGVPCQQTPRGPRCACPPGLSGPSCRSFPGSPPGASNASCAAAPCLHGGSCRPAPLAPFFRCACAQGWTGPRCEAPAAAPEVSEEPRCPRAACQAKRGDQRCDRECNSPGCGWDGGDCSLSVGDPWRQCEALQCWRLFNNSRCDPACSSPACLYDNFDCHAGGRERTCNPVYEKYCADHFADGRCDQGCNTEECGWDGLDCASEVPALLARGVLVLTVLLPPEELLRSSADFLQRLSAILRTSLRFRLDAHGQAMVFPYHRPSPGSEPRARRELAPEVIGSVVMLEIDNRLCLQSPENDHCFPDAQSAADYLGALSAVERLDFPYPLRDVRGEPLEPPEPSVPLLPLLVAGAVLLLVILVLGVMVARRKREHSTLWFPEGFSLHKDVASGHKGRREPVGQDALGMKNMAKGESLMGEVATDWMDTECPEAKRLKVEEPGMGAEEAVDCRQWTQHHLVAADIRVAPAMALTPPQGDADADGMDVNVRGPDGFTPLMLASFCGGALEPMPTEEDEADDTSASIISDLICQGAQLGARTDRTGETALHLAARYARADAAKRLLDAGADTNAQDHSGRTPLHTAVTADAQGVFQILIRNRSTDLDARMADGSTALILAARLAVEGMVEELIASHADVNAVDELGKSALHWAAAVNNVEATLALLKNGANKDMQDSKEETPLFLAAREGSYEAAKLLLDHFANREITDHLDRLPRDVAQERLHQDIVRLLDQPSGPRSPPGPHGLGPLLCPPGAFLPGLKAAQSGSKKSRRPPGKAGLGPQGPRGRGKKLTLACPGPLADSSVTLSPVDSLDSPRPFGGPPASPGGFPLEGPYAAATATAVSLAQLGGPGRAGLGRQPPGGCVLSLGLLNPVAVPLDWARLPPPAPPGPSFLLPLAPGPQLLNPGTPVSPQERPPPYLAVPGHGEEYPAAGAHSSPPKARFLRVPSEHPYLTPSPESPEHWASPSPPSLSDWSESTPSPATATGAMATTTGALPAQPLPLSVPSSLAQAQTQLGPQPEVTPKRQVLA
Experiment [10] can be described thus: small-molecule microarray binders of probe aEGFR, primary screen, biochemical, biotinylated probe, 635/667 nm fluorescence (AID 1097).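 Also: probe is a biotinylated anti-EGFR antibody binding compounds printed on slides; score combines fluorescence near 667 nm and signal to noise of each spot.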 The conditions noted are these: higher = more signal.
Experiment [11] deals with Plasmodium falciparum Sir2 (PF13_0152, Sir2A). Kind of experiment: pfSir2 binders on small-molecule microarrays, primary screen, biochemical, small-molecule microarray, 635 nm fluorescence (AID 1098).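 Also: score merges spot fluorescence intensity with its signal-to-noise ratio.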 The note with it: small-molecule microarray binding, fluorescence 635 nm; higher = more signal.
Experiment [12] in a line: small-molecule microarray binders of probe aDKK1, primary screen, biochemical, biotinylated probe, 635/667 nm fluorescence (AID 1099).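 Also: score merges 667nm spot fluorescence with signal to noise across triplicate slides; reference of the scale not given here.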 The note with it: higher = more signal.
Experiment [13] in a line: small-molecule microarray binders of probe aCHRDL2, primary screen, biochemical, biotinylated probe, 635/667 nm fluorescence (AID 1100). The conditions noted are these: higher = more signal.
Experiment [14] is described as follows: splicing luciferase reporter signal modulators, primary screen, spliceosome inhibition project, cell-based, HEK293, splice +/- reporter (AID 1101).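 Also: HEK293 cells carrying a splicing-competent luciferase reporter gene; test concentration not given here.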 The conditions noted are these: luminescence, 24 h, higher = more signal, called active from +8 up or from −8 down. In general terms: A reporter such as luciferase makes a cellular process visible.
For experiment [15], the target named is Fibroblast growth factor 10 (Homo sapiens) (UniProt O15520). Kind of experiment: FGF10 binders on small-molecule microarrays, primary screen, biochemical, small-molecule microarray, 635 nm fluorescence (AID 1102). The note with it: FGF10 binding, fluorescence 635 nm, higher = more signal.
Fibroblast growth factor 10 (Homo sapiens), sequence (O15520 whole entry, looked up): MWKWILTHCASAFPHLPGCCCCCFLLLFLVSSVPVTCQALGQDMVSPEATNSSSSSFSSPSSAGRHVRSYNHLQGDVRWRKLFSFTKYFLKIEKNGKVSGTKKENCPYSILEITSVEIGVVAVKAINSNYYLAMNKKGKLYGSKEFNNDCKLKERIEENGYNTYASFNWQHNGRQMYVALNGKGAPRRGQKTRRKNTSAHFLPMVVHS
The subject of experiment [16] is glycogen synthase kinase-3 (GSK3A per assay name; protocol says GSK3B). The experiment can be described thus: GSK3 binders on small-molecule microarrays, primary screen, biochemical, small-molecule microarray, 635 nm fluorescence, GSK3A (AID 1103). Also: the record names both GSK3A and GSK3B. The note with it: small-molecule microarray binding, fluorescence 635 nm; higher = more signal.
Experiment [17] deals with Epidermal growth factor receptor (Homo sapiens) (UniProt P00533). The experiment can be described thus: EGFR binders on small-molecule microarrays, primary screen, biochemical, small-molecule microarray, 635 nm fluorescence (AID 1104).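 Also: score merges 667 nm emission intensity with spot signal to noise over triplicate slides.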 The conditions noted are these: EGFR binding, higher = more signal.
Epidermal growth factor receptor (Homo sapiens), sequence (P00533 whole entry, looked up): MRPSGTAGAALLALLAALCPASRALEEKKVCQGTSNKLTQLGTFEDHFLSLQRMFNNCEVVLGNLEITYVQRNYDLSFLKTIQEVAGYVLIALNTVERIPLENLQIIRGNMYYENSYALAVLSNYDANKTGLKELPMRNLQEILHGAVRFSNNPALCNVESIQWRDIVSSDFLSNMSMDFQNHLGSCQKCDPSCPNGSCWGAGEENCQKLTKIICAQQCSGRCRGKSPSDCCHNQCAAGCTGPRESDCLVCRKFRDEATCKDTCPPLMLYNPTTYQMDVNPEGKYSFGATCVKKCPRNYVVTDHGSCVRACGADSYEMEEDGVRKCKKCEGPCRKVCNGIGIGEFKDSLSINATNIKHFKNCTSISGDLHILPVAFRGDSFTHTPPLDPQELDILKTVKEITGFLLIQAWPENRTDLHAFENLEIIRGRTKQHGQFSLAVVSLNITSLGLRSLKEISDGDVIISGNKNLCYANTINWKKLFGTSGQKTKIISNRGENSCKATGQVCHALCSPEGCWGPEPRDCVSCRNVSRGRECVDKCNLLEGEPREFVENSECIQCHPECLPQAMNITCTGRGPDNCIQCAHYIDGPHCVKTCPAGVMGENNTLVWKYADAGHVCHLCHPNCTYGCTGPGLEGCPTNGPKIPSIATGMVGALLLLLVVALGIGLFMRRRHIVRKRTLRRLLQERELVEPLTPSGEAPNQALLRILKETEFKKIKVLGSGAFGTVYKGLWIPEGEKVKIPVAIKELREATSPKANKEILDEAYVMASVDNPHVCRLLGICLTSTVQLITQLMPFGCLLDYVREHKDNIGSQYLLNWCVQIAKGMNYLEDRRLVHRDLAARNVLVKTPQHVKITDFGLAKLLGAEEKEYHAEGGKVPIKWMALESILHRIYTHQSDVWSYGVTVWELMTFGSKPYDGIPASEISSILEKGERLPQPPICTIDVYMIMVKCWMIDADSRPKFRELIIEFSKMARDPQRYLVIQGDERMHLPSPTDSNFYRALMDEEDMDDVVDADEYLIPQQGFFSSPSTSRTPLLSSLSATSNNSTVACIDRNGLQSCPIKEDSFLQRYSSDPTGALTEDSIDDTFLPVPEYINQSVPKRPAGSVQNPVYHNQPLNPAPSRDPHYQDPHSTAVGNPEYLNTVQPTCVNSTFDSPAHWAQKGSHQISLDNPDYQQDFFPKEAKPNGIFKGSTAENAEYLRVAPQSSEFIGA
The target in experiment [18] is Follistatin-related protein 3 (Homo sapiens) (UniProt O95633). The experiment can be described thus: FSTL3 binders on small-molecule microarrays, primary screen, biochemical, small-molecule microarray, 635 nm fluorescence (AID 1105).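 Also: score merges emission near 667 nm and signal to noise per printed spot across three slides.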 The note with it: FSTL3 binding, higher = more signal.
Follistatin-related protein 3 (Homo sapiens), sequence (O95633 whole entry, looked up): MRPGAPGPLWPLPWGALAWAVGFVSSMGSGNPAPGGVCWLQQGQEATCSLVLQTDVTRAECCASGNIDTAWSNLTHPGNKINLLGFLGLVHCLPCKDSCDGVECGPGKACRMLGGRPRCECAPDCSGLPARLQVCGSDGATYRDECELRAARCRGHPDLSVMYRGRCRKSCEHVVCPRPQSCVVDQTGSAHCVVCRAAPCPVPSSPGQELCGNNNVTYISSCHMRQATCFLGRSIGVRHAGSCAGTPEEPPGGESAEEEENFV
Experiment [19] deals with Dickkopf-related protein 1 (Homo sapiens) (UniProt O94907). The experiment can be described thus: DKK1 binders on small-molecule microarrays, primary screen, biochemical, small-molecule microarray, 635 nm fluorescence scan (AID 1106).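 Also: score merges emission near 667 nm with signal to noise over three replicate slides.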 The conditions noted are these: DKK1 binding, higher = more signal.
Dickkopf-related protein 1 (Homo sapiens), sequence (O94907 whole entry, looked up): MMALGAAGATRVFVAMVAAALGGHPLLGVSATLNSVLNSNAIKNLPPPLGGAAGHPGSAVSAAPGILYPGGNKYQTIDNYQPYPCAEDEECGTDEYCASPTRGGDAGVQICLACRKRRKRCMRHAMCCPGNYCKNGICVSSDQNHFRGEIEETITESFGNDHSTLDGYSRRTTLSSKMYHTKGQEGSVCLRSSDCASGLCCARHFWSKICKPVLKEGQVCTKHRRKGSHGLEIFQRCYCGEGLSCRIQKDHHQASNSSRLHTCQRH
In experiment [20] the test system is Inhibin beta A chain (activin A). Kind of experiment: INHBA (activin A) binders on microarrays, primary screen, biochemical, small-molecule microarray, 635 nm fluorescence scan (AID 1107).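 Also: mouse activin A protein probed at 4.33 µg/mL on printed slides; score merges bound-protein fluorescence near 667 nm with spot signal-to-noise.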 The conditions noted are these: small-molecule microarray binding, higher = more signal.

The source made the active and inactive calls.

In the case of `C=C(CC1([C@@H](NP(=O)(c2ccccc2)c2ccccc2)[C@H]2C[C@@H]2CCN(C(=O)OCC)S(=O)(=O)c2ccc(C)cc2)CC1)c1ccccc1`, the composite z-score is -0.362 in experiment [1]; 2.98 in experiment [5]; 0.502 in experiment [7]; 0.229 in experiment [8]; 1.02 in [9]; 0.104 in experiment [10]. Further, the composite z-score was found to be 0.827 in experiment [11]; 1.31 in [12]; 1.23 in [13]; 0.429 in experiment [15]; 0.288 in [16]; 0.0577 in experiment [17]. In addition, the composite z-score was 0.748 in [18], -0.636 in [19] and 1.17 in [20]. Further, the z-score in experiment [2] is 0.585 (inactive); in experiment [3] it was 0.722 (inactive); in [4], 3.51 (inactive); in experiment [6] it was -0.926 (inactive); in experiment [14], -2.39 (inactive).
`COc1cccc(OC)c1C(=O)O[C@H]1[C@@H]2OC(=O)[C@H](Cc3cccc(Br)c3)C/C=C/C[C@@H](Cc3cccc(Br)c3)C(=O)O[C@H]2[C@@H](OC)O[C@@H]1CO`: the composite z-score in experiment [1] was 1.4; in [5], 1.08; in experiment [7], -0.0711; in experiment [8], 0.8; in [9] it was 0.541; in experiment [10], -0.0678. For the same molecule, the composite z-score in [11] was -0.178; in experiment [12], 0.281; in experiment [13] it was 0.325; in experiment [15] it was 0.927; in experiment [16], 0.277; in [17], -0.0525. The composite z-score in experiment [18] is 0.735; in [19], 0.298; in [20], 0.42. The z-score in experiment [2] was -0.372 (inactive); in [3] it was -0.246 (inactive); in experiment [4] it was 0.231 (inactive); in [6], -1.17 (inactive); in experiment [14], 0.0705 (inactive).
As to `COc1ccc([Si](C)(C)[C@H]2[C@H](CCO)O[C@@]3(C(=O)N(Cc4ccc(N5CCOC5=O)cc4)c4ccccc43)[C@@H]2C)cc1`, the composite z-score is 1.06 in experiment [1]; 1.27 in experiment [5]; -0.139 in experiment [7]; 0.0178 in [8]; 0.287 in experiment [9]; -0.315 in experiment [10]. The composite z-score was 0.901 in [11]; -0.0663 in [12]; 0.171 in [13]; -0.0921 in experiment [15]; -0.155 in experiment [16]; -0.197 in [17]. In addition, the composite z-score is -0.0181 in [18], -0.524 in experiment [19] and 0.416 in [20]. For the same molecule, the z-score in experiment [2] is 3.62 (inactive); in experiment [3], 0.623 (inactive); in [4], 35.9 (active); in experiment [6], 0.816 (inactive); in [14] it was -1.15 (inactive).
Regarding `COc1cc(OC)c(C(O)C2C=CC3C(=O)N(c4ccccc4)C(=O)C3N2Nc2ccccc2F)cc1Br` (stereo not given), the composite z-score in [1] is 1.58; in [5], 3.44; in experiment [7], 0.0235; in experiment [8] it was 0.662; in experiment [9], 1.03; in experiment [10] it was -0.0531. Further, the composite z-score was 0.76 in experiment [11]; 0.805 in [12]; 0.95 in experiment [13]; 0.97 in experiment [15]; 0.0826 in [16]; 0.256 in experiment [17]. Also, the composite z-score was 1.45 in experiment [18], -0.351 in [19] and 0.625 in [20]. The z-score in experiment [2] is 0.0228 (inactive); in [3] it was 1.77 (inactive); in experiment [4], 0.511 (inactive); in experiment [6], -1.36 (inactive); in experiment [14], 0.484 (inactive).
Consider `O=C1NC(=O)C2C1C=CC(C(O)c1ccc(F)cc1)N2Nc1ccccn1` (stereo not given), for which the composite z-score is 0.477 in experiment [1]; 2.64 in [5]; -0.103 in experiment [7]; -0.0682 in experiment [8]; -0.0883 in [9]; -0.0271 in experiment [10]. For the same molecule, the composite z-score is 1.06 in experiment [11]; -0.118 in [12]; 0.243 in [13]; 0.138 in experiment [15]; -0.371 in experiment [16]; 0.255 in [17]. Moreover, the results for the composite z-score in experiment [18], in experiment [19] and in experiment [20] were -0.0918, 0.297 and 0.877, respectively. Also, the z-score in experiment [2] is 0.128 (inactive); in [3] it was 0.42 (inactive); in [4], 0.333 (inactive); in experiment [6] it was -1.83 (inactive); in [14] it was 1.23 (inactive).

These data come from PubChem BioAssay.
